Data as given in PubChem BioAssay AID1903 (Southern Research Specialized Biocontainment Screening …, 2009).
The whole screen tested about 310,000 compounds, of which about 1,200 (0.39%) were called active. No rule for the calls is given here. The list is a sample of the results. Results with a measured potency or affinity are listed apart.

Each compound was assayed against Large T antigen (Simian virus 40) (UniProt P03070) (assay: SV40 large T antigen inhibitors, biochemical (AID 1903)). Settings: SV40 large T antigen ATPase/helicase inhibition assay; at 20 µM; hits give high values.
Sequence of Large T antigen (Simian virus 40) (P03070 whole entry, looked up): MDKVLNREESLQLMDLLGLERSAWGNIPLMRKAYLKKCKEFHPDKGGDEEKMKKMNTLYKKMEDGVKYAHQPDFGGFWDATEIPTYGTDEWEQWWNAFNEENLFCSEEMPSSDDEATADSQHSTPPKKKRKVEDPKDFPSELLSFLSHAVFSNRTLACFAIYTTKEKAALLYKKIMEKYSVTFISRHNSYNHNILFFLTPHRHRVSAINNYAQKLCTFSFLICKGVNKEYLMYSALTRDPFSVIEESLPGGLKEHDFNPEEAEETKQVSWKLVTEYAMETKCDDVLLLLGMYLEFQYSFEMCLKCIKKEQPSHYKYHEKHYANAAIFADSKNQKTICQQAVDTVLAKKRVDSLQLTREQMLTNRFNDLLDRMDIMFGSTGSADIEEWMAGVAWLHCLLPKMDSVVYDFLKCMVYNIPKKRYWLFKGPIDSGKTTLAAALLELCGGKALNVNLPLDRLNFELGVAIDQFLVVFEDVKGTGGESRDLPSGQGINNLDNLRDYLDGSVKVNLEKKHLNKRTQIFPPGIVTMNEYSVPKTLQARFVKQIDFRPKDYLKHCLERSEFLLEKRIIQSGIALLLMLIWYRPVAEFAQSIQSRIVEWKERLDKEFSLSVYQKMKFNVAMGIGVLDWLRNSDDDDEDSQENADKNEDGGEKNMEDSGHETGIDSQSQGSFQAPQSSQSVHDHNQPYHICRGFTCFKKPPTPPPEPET

inhibition, inactive:
Cn1ccnc1Sc1cc(Cl)ccc1[N+](=O)[O-] 1.59%, CCOC(=O)C1=NN(C(C)=O)C2(CC(=O)N(c3ccc(C)c(C)c3)C2=O)C1 (centres undefined) 10.2%, O=C(NCC1CCCO1)C1CCN(C2CCN(C3CCCCCC3)CC2)CC1 (centres undefined) 6.53%, CSc1nc(C)c(CCOCc2ccc(F)cc2)c(=O)[nH]1 6.59%, COc1ccccc1N1C(=O)CC(Sc2nc(C)cc(C)n2)C1=O (centres undefined) 5.59%, COc1ccccc1N1C(=O)C2CC(C)=C(C)CC2C1=O (centres undefined) 6.96%, CCCCOc1ccc(C2(C)NC(=O)NC2=O)cc1 (centres undefined) 3.93%, COc1ccc(S(=O)(=O)N(CC(=O)NCc2ccncc2)c2ccc(C)cc2)cc1OC 7.04%, CN(CC(=O)Nc1ccc(F)cc1)C(=O)COC(=O)Cc1cccs1 8.61%, O=C(C1=NN[C@@H]2C(=O)N(c3cccc(F)c3)C(=O)[C@H]12)C(c1ccccc1)c1ccccc1 1.36%, Cn1cc(C(=O)c2cccc(Cl)c2)cc1/C=N\O -2.98%, CC(=O)c1ccc(OC(=O)CN2C(=O)c3ccccc3C2=O)cc1 14.1%, O=S(=O)(c1cccs1)N1CCN(c2ccccc2)CC1 1.66%, S=C(NCCc1ccccc1)N1CCCC1 7.81%, O=S(=O)(c1cccs1)N1CCN(c2ccc(Cl)cc2)CC1 2.25%, O=C(NC(=S)N1CCN(c2ccc(F)cc2)CC1)c1cccs1 1.9%, CC(=O)c1ccc(N2CCN(C(=O)CCC(=O)c3cccs3)CC2)cc1 4.57%, Oc1ccccc1N1CCN(C(=S)NCCc2ccccc2)CC1 7.92%, O=C(CCC(=O)N1CCN(c2cccc(Cl)c2)CC1)c1cccs1 1.82%, O=C(NC(=S)N1CCCCC1)c1cccs1 9.19%, CN1CCN(CCc2nc3cc(NC(=O)COc4ccc([N+](=O)[O-])cc4)ccc3n2C)CC1 16.7%, O=C(NCC1CCCO1)c1cn(-c2ccccc2)nc1-c1ccc(F)cc1 (centres undefined) 27.6%, COc1cc(S(=O)(=O)N2CCOCC2)cc(C(=O)c2nccn2C)c1OC -1.37%, CN(C(=O)COC(=O)CNC(=O)c1ccc(C(C)(C)C)cc1)c1c(N)n(Cc2ccccc2)c(=O)[nH]c1=O 6.23%, COc1cnc(-c2ccccn2)nc1Oc1cccc(Cl)c1 30.5%, Cc1ccc(-n2cccc2/C=C2/NC(=O)N(CC(=O)Nc3cccc(C)c3)C2=O)cc1 10.3%, Cc1cccc(NC(=O)CN2C(=O)N/C(=C\c3cccn3-c3cccc(C(=O)O)c3)C2=O)c1 3.89%, COC(=O)C1CCN(Cc2ccc(C)cc2)CC1 3.14%, N#C/C(=C/Nc1ccccc1F)S(=O)(=O)c1ccc(Cl)cc1 -5.3%, COc1ccc(-c2cnnn2-c2ccc(NC(=O)/C=C/c3ccc(OC)c(OC)c3)cc2)cc1 4.37%, CC(Oc1ccc(Cl)cc1Cl)C(=O)NCCCN(C)C (centres undefined) 13.2%, O=C(O)c1ccc(-c2ccc(OS(=O)(=O)c3ccccc3F)cc2)cc1 -2.26%, O=C(O)Cc1ccc(O)c(F)c1 11.8%, CC(=O)Nc1ccc(S(=O)(=O)N2CCN(Cc3cccnc3)CC2)cc1 0.357%, Cc1scc(C(=O)NNC(=S)NCC2CCCO2)c1-c1ccccc1 (centres undefined) 11.4%, CCN=c1scc(-c2ccco2)n1/N=C/c1ccc(O)cc1 11.2%, CCN=c1scc(-c2ccco2)n1/N=C/c1ccc(OC)c(O)c1 19.6%, CN=c1scc(C)n1/N=C/c1ccc(O)c(O)c1O 7.3%, CN=c1scc(C)n1/N=C/c1ccc2c(c1)OCO2 11.5%, Cc1nnc(C)n1/N=C/c1ccc(O)cc1 -1.45%, CN=c1scc(-c2cccs2)n1/N=C/c1ccccc1O 6.26%, CC1Oc2ccccc2N(CC(=O)N2CCCC2)C1=O (centres undefined) 2.95%, O=C1Cn2c(nc3ccccc32)N1c1ccccc1F 5.32%, Cc1cc[n+](CC(=O)Nc2ccccc2)cc1 -1.49%, COc1ccc(Nc2nc(N)c([N+](=O)[O-])c(NCc3ccccc3)n2)cc1 2.61%, CCCC12CN(C(=O)c3ccc(OC)cc3)CC(C)(CN(C(=O)c3ccc(OC)cc3)C1)C2=O 14.8%, COc1ccc(CONc2ncnc3nonc23)cc1[N+](=O)[O-] 24.5%, O=c1cc(-c2ccccc2)oc2cc(O)cc(O)c12 3.39%, O=c1c(O)c(-c2cc(O)c(O)c(O)c2)oc2cc(O)cc(O)c12 14.3%, O=c1cc(-c2ccc(O)cc2)oc2cc(O)cc(O)c12 5.06%, O=c1c(O)c(-c2ccc(O)cc2)oc2cc(O)cc(O)c12 2.71%, Cc1cccc(/C=C2\CCC(C3CCCC3)C2=O)c1 (centres undefined) 1.68%, CCN(CC)C(=O)c1cc(Cl)ccn1 -2.78%, O=C(NCC1CCCO1)c1cc(S(=O)(=O)Nc2ccc(Br)cc2)ccc1Cl (centres undefined) -4.53%, COC(=O)C1C(=O)NC(SC)=C(C#N)C1c1ccccc1F (centres undefined) 10.2%, CCOC(=O)C1C(=O)NC(SC)=C(C#N)C1c1ccccc1F (centres undefined) 13.4%, COc1ccccc1/C=C(/C(=O)OCC(=O)Nc1cc(C)ccc1C)c1ccccc1 5.11%, CCOC(=O)C(=CNc1ccc(NC2=NCC(C)S2)cc1)C(=O)OCC (centres undefined) 12%, CC1CN=C(Nc2cccc(S(=O)(=O)N(C)C)c2)S1 (centres undefined) 21.1%, Cc1cccc2cc3c(nc12)-c1ccccc1C3=O 7.99%, Cc1ccc(Cl)c(OC(=O)C2CSC3(C)CCC(=O)N23)c1 (centres undefined) 28%, CC(C)Sc1nc2ccccc2n1CC(=O)NCc1ccc2c(c1)OCO2 10.4%, O=C(O)/C=C/c1cnn(-c2ccccc2)c1 6.6%, O=C(c1cnn(-c2ccccc2)c1)c1ccccc1O -1.98%
